PfHsp90 set2: inhibits growth of yeast expressing Plasmodium falciparum Hsp90; 310,000 compounds, 0.32% hits; S. cerevisiae expressing PfHsp90, BacTiter-Glo ATP, 48 h; yeast lacking PDR1 and PDR3 efflux regulators; inhibition, % at 9.4 µM; AID 504621;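 active = every replicate shows inhibition above about 80%, whatever the replicate mean, limit read from the data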
Mot1-301 SUMO: inhibitors of SUMOylation pathway: yeast Mot1-301 growth rescue; S. cerevisiae Mot1-301 growth rescue, ATP luminescence, 38.5C; percent above DMSO median, 100 means doubled; growth rescue, % at 18.8 µM; AID 2716; 320,000 compounds, 1% hits;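 active = every valid replicate shows activation above 250% relative to neutral control wells; inactive = the rest, any valid replicate at or below 250%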
tim23-1 inh: inhibits growth of tim23-1 mutant yeast. S. cerevisiae tim23-1 growth, BacTiter-Glo luminescence, 24 h. inhibition, % at 20 µM. 330,000 compounds, 1.3% hits. AID 463212;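 active = growth inhibition of the mutant yeast at or above 50%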;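 also: temperature-sensitive mutant grown at 25 °C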
tim10-1 inh: tim10-1 yeast growth inhibition | S. cerevisiae tim10-1 ts strain growth, BacTiter-Glo, 24 h | inhibition, % at 20 µM | 330,000 compounds, 2.2% hits;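 active = inhibition of at least 40%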;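 also: mutant grown at 25 °C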
TIM10 inh: inhibits growth of TIM10 yeast strain | S. cerevisiae TIM10 strain growth, BacTiter-Glo luminescence, 24 h | inhibition, % at 10 µM | 330,000 compounds, 1.4% hits | AID 463195;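 active = inhibition of 40% or more at the single tested concentration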;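 also: wild-type TIM10 isogenic control strain grown at permissive 25 °C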
tim10-1 conf: confirmation of tim10-1 mutant yeast growth inhibitors; shares compounds with tim10-1 inh; S. cerevisiae tim10-1 ts strain growth, BacTiter-Glo, 24 h; inhibition, % at 20 µM; 7,400 compounds, 56% hits;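 active = inhibition of yeast growth at or above a set limit in either of two repeat tests at 20 µM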;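 also: tim10-1 mutant grown at permissive 25 °C to find synthetic lethal compounds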
TIM10 conf: confirmation of TIM10 yeast growth inhibitors. shares compounds with TIM10 inh. S. cerevisiae tim10 strain growth, BacTiter-Glo luminescence, 24 h. inhibition, % at 10 µM. 4,600 compounds, 63% hits;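 active = inhibition of yeast growth at or above a set limit in either of two replicates at 10 µM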; also: this counterscreen used the strain with wild-type TIM10
tim23-1 confirm: tim23-1 yeast growth inhibition, confirmed | shares compounds with tim23-1 inh | S. cerevisiae tim23-1 growth, BacTiter-Glo luminescence, 24 h | inhibition, % at 20 µM | 4,400 compounds, 83% hits;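 active = inhibition above about 39% in either of two replicate wells at 20 µM, limit read from the data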;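 also: temperature-sensitive tim23-1 mutant grown at 25 °C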
Large screens that a line does not name were inactive (follow-up assays come after a bar, where shown). An excerpt weighted towards active compounds, which were near 4.4% of everything screened.

CCn1nc(/C=C/c2ccccc2)nc2c(=O)n(C)c(=O)nc1-2	tim23-1 inh 93, tim10-1 inh 93, TIM10 inh 96 (no result: Mot1-301 SUMO) | tim10-1 conf 95 | TIM10 conf 98 | tim23-1 confirm 91
O=P(Nc1ccccc1Cl)(c1ccccc1)c1nc2c(s1)CCCC2 (stereo not drawn)	TIM10 inh 41 | TIM10 conf inactive
CN1C(=O)C(=Cc2ccccc2OCCOc2ccc([N+](=O)[O-])cc2)C(=O)N(C)C1=O	tim23-1 inh 74, tim10-1 inh 50, TIM10 inh 69 | tim10-1 conf 42 | TIM10 conf 66 | tim23-1 confirm 90
COc1cccc(N2C(=O)NC(=O)/C(=C/c3ccc([N+](=O)[O-])s3)C2=O)c1	tim23-1 inh 65, tim10-1 inh 73, TIM10 inh 87 | tim10-1 conf 69 | TIM10 conf inactive | tim23-1 confirm 78
CC[n+]1c(/C=C/C=C/c2ccc(N(C)C)cc2)sc2ccccc21	tim23-1 inh 83, tim10-1 inh 85, TIM10 inh 82 | tim10-1 conf 90 | TIM10 conf 74 | tim23-1 confirm 82
CCOc1ccc(N2C(=O)NC(=O)/C(=C\c3cc(OC)c(OC)cc3[N+](=O)[O-])C2=O)cc1	none
CCN(CC)c1ccc(N=Cc2c(O)n(-c3ccccc3)c(=O)[nH]c2=O)cc1	TIM10 inh 41 | TIM10 conf inactive
O=c1c2ccccc2nc(-c2ccccc2Cl)n1-c1cccc(O)c1	none
Cc1[nH]c2ccc(OC(F)(F)F)cc2c1CCNCc1ccc(Cl)cc1	tim23-1 inh 66 | tim23-1 confirm inactive
Nc1ccc(N=Nc2ccccc2)cc1	none
CC(=O)O[C@@H]1CC[C@]2(C)C3CC[C@]4(C)C(=O)[C@H](O)CC4C3[C@@H](OC(C)=O)C[C@H]2C1 (stereo partly drawn)	none
CCCc1nc2ccccc2c(=O)n1-c1ccc(OC)cc1	none
COc1ccc(-c2nn(CCC#N)cc2C(=O)Nc2ccccc2Br)cc1[N+](=O)[O-]	none
CN1C(=O)C(=Cc2ccccc2OS(=O)(=O)c2ccccc2)C(=O)N(C)C1=O	tim23-1 inh 77 | tim23-1 confirm 73
COc1cc(/C=C(/C)[N+](=O)[O-])ccc1OCc1ccccc1Cl	tim23-1 inh 52, tim10-1 inh 49, TIM10 inh 52 | tim10-1 conf 36 | TIM10 conf 44 | tim23-1 confirm 71
Cc1ccc2c(c1)cc1c(=O)n(CC(=O)N3CCC4(CC3)OCCO4)nc(C)n12	none
Cc1cccc(NC(=O)COC(=O)c2cc(C)n(C3CC3)c2C)c1	none
Cc1ccccc1NS(=O)(=O)c1ccc(OCC(=O)N2CCN(C)CC2)cc1	none
CCn1c(O)c(C=NCCN2CCOCC2)c(=O)[nH]c1=S	none
COc1ccc(-n2c(/C=C/c3ccc4c(c3)OCO4)nc3ccccc3c2=O)cc1	tim23-1 inh 50 | tim23-1 confirm 45
CCCNC(=O)N1[C@H]2CC[C@@H]1C(C(=O)OC)=C(c1cc3ccccc3o1)C2	none
CC(Cc1cccs1)NCc1ccccc1 (stereo not drawn)	none
CCCc1nc2ccccc2c(=O)n1-c1cccc(OC)c1	tim23-1 inh 83 | tim23-1 confirm inactive
Cc1oc(-c2ccccc2)nc1CN1C(=O)C(C)N=C(c2ccccc2F)c2cc(Cl)ccc21 (stereo not drawn)	tim23-1 inh 52 | tim23-1 confirm 57
COc1cc(C)cc2oc(=O)c(CC(=O)N3C[C@H]4C[C@@H](C3)c3cccc(=O)n3C4)c(C)c12	none
N[C@@H](Cc1c[nH]c2ccccc12)c1nnc(SCc2ccc(Cl)cc2)o1	TIM10 inh 41 (no result: PfHsp90 set2) | TIM10 conf 40
CN1C(=O)C(=Cc2c(OCc3cnc(Cl)s3)ccc3ccccc23)C(=O)N(C)C1=O	tim23-1 inh 75, TIM10 inh 46 | TIM10 conf 53 | tim23-1 confirm 81

Bioassay records as filed in PubChem BioAssay.
